# Bioassay records (PubChem BioAssay)
# In the library only some 0.5% were active in any assay of this set; here they are far more common.
# E coli growth-1: E. coli growth inhibition; Escherichia coli growth, OD600, 23 h; active compounds read low; OD600 absorbance (test concentration not listed); 330,000 compounds, 0.21% hits;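 active = OD600 absorbance below the run mean of sample wells minus 3.6 SD, in any replicate, cut at about 0.56 in these data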
# Tat transport: inhibitors of E. coli Tat protein transport. E. coli MC4100 TorA-mCherry Tat export, fluorescence. inhibition, % at 10 µM. 340,000 compounds, 0.036% hits;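 active = mean replicate inhibition at least 50% and at least half of replicates individually reaching 50%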;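 also: exported cargo escapes ClpAP degradation while cytoplasmic cargo is degraded and loses fluorescence; 0% = median of neutral control wells and 100% = median of NaSCN control wells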
# E coli growth-2: reduces bacterial viability in AddAB counter-screen. E. coli V3065 growth, OD600 absorbance, 18 h. inhibition, % at 11.9 µM. 330,000 compounds, 0.27% hits. AID 449728;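 active = inhibition above the campaign's mean inhibition across all tested compounds plus 3 SD, cut at about 9.9% in these data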;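 also: uninfected addAB+ strain grown without phage in ampicillin broth; 0% = DMSO wells and 100% = ciprofloxacin 0.95 µg/ml wells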
# phage Ecoli inh: E. coli growth loss with phage present; growth absorbance; inhibition, % at 11.9 µM; 360,000 compounds, 0.26% hits; AID 651602; in the data active = inhibition above about 11%
# AddAB inh: less growth of phage-infected E. coli with AddAB; 330,000 compounds, 0.29% hits; E. coli expressing H. pylori AddAB, absorbance growth; inhibition, % at 11.9 µM; in the data active = inhibition above about 12%;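 also: 0% = vehicle wells of infected cells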
# RecBCD conf: growth loss of phage-infected V66 E. coli, RecBCD confirmation screen | shares compounds with phage Ecoli inh | E. coli V66 + T4 2- phage, growth OD | inhibition, % at 11.9 µM | 890 compounds, 45% hits | AID 651982;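 active = mean inhibition over triplicates exceeding the hit threshold derived in the original primary screen, cut at about 11% in these data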
# Ecoli viability: bacterial viability inhibition counter-screen for RecBCD. shares compounds with phage Ecoli inh. E. coli viability, absorbance (OD) growth. inhibition, % at 11.9 µM. 890 compounds, 29% hits; in the data active = inhibition above about 20%;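 also: E. coli strain V66 grown with compound alone and no phage infection; 0% = bacteria with DMSO vehicle only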
# AddAB phage OD: growth loss of phage-infected AddAB E. coli, RecBCD counter-screen; shares compounds with phage Ecoli inh; E. coli expressing H. pylori AddAB + T4 phage, OD growth; gene 2 mutant T4, recBCD-deleted host; inhibition, % at 11.9 µM; 890 compounds, 45% hits; AID 651984;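 active = mean inhibition above the solvent-only control wells' mean plus 3 SD, cut at about 22% in these data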;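 also: higher means less bacterial growth from phage killing when AddAB is blocked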
# Active calls of the source: *; ? = inconclusive; · = no result shown.
SMILES,E coli growth-1,Tat transport,E coli growth-2,phage Ecoli inh,AddAB inh,RecBCD conf,Ecoli viability,AddAB phage OD
COc1ccc2c(c1)OCC1C2N2C(=O)c3ccc(C)cc3NC(=O)[C@@]2(C)C1c1ccccc1 (some centres not stated),0.65,·,·,·,·,·,·,·
Nc1nc(N)c2cc(Sc3ccc(Cl)cc3)ccc2n1,·,·,·,101*,·,102*,104*,103*
O=c1c2ccccc2nc(C=Cc2cccc([N+](=O)[O-])c2)n1CCCO,0.72,·,·,·,·,·,·,·
O=C(NN=C/C(Br)=C\c1ccccc1)c1ccc2nc[nH]c2c1,0.65,·,·,·,·,·,·,·
CSCCC(NC(=O)C(=Cc1ccc(F)cc1)NC(C)=O)C(=O)O (configuration not stated),0.68,·,·,·,·,·,·,·
CCCNC(=O)c1nc(C)c(C)nc1C(=O)Nc1cccc(Cl)c1,0.65,-1,-2,67*,-1,-2,-2,-4
Oc1ccc(-c2nc3ccccc3nc2-c2ccccc2)cc1,0.7,-1,0,33*,0,-1,-1,-1
O=S1(=O)CCOCC(c2ccccc2)N1Cc1ccccc1 (configuration not stated),0.68,·,·,·,·,·,·,·
Cc1ccc2c(Cl)cc(Cl)c(O)c2n1,0.064*,?,·,13*,·,7,9,8
O=C1NC(=S)S/C1=C\C=C\c1ccc([N+](=O)[O-])o1,0.07*,68*,·,96*,·,99*,99*,99*
CCOC(=O)C1C2COc3ccc(OC)cc3C2N2C(=O)CN(Cc3ccccc3)C(=O)[C@@]12C (some centres not stated),0.69,·,·,·,·,·,·,·
CC(C)OC(=O)c1ccc(NC(=O)CSc2nc3ncccc3[nH]2)cc1,0.59,-30,6,11*,11,5,7,4
CCn1ccc(C(=O)NC2C(=O)N3C(C(=O)O)=C(C)CSC23)n1 (configuration not stated),0.72,-5,1,1,1,·,·,·
CC(C)c1ccc(NC(=O)CSc2nc3ncccc3[nH]2)cc1,0.68,18,3,8,3,·,·,·
COC(=O)c1ccc(C23CC4(C2)C(CN(C)C4c2ccccc2)C3c2ccc(C(F)(F)F)cc2)cc1 (configuration not stated),0.7,·,·,·,·,·,·,·
